Measured values: the supplement of paper PMC6555819

test system: VDR:RXRa (NR concentration 270 nM, RXRa partner concentration 90 nM); assay: PBM binding z-score (relative to random genomic background probes); higher = stronger binding; sequences stand for … in GC…GCGATTGACAGCGTAGAATGAAGG
Procedure: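 Protein-binding microarray (Agilent 4x180K custom design, double-stranded 60-nt probes: 5' GC cap, 34-nt variable region, 24-nt constant primer region; full probe sequence given). Purified or IVT nuclear receptor:RXRα heterodimers (3:1 NR:RXRα, mostly 270:90 nM) or homodimers were incubated for 1 h in PBS with 2% milk and no ligand, then detected with Alexa488 antibodies. Fluorescence from o1-orientation probes (~5 replicates averaged) was converted to z-scores against 500 random hg19 background probes. Variable regions are seed direct-repeat (DR0–DR5) sites, all their single-nucleotide variants and half-site ablations.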

Row | Sequence | PBM binding z-score
1 | TCTGCTAGGTCAACGATGGTCTGCTAATCTGCTA | 0.981
2 | GCTTATAGATCAAGGTTAAGAAAGACTAAGCTAA | 0.244
3 | CATACAGGGTCAGCTATGCCAGAGTAGGGACGGC | 2.78
4 | CGTACTGGGCCAAAGGTCATTGATTCCAATGCTC | 5.07
5 | CCTACTGGGCCAAAAAGGTCATTCATGCCGATAA | 4.88
6 | ACTAGCAGGCCAAGGGTAACTCAAGATTAGTCCG | -0.166
7 | ATAGGTAGGTTAAGGGTCATTCAGGTTGGTTCGC | 5.65
8 | AATACAGGGTCACTAGGCCAGAGTTGGTACGAAT | 4.26
9 | TTACCAAGGTGAGCTGAGGTCGTTGGTCCAACTC | 3.79
10 | TCTTGTAGATAAAGCAGGTTAAGAAAGCCTGAGT | 0.751
11 | CACACTAGGTCAAGGTCAAAGTCGGTTTGTGCCA | 5.17
12 | CCTGCTAGGTCAATGGTCACCTAAAGCAGCTCGC | 1.45
13 | CGTCCAAGGTCAATGCTTGGTCAGTGAAAGCATT | 3.69
14 | ATCGAAAGGTCGTGAGGTGAGTATTCAGAAAGGC | 3.7
15 | ATCTCGAGGTAACCAAGTTCAGTGAATGCCGAAC | 5.47
16 | GGCACGAGGGCAAGTTGATAGCAGAGTTTGATGG | 0.599
17 | CGAACTAGGTCATTGACAGGACAGTAAATAGTAA | 2.34
18 | CAAACTAGGTCACCGGTAGGTCAAAGTCCGCATG | 4.75
19 | GCTATTAGTTGAAAGGGCACCCGAATGATTCTCG | 0.313
20 | TCTTGTAGATCAGCAGGTTGAGAAAGCTGGCCAA | 0.543

Row | Sequence | PBM binding z-score
21 | GCAGACAGGTGAAACGCAGATAACTCAGGGTGGC | -0.407
22 | TCTTGTAGTTCAATAGAGGTTAAGAAAGTGCGCT | 3.41
23 | GCAGACAGGTGAAACGCAGGTAACTGAGGGTGGC | -0.361
24 | TCTGCTAGATCAACGATGGTCAGCTAATCTGCTA | -0.489
25 | CCTTACGGGTTAAGGTTATAGCACGGGTGGTACG | 0.894
26 | GGAACGGGGGCAAAGTTGATAGCATCTGTCGACG | 3.25
27 | TCTCGGAGGACACGAAATGTCAGAGCTCGACATC | 0.0899
28 | CCTCGGAGGACAACAGGAGGTCAGAGGTGCCAGA | 2.28
29 | ACAGACAGGTGATGAAGGTAACTCACGCTATCAT | 0.327
30 | ACTAGTTGGTCAGCTGAGGCCACACACAATTCGG | 0.307
31 | CAAACTAGGTCACGGAGGTCAAAGTCCGTGCGTA | 7.92
32 | AGCTCTAGGTAACCAAGTTCAGTGAATGCCGAAC | 3.88
33 | CCGACTGGGGCAAAGATTACCATACTCAGTACGA | -0.618
34 | GCTAGCAGGCCATTCGGGTCACTCAATGACGGGC | 3.27
35 | AGAATGAGGTTACCGAAGATCAGGGAAACGCTTG | 1.53
36 | CATAGTTGGTCAGGAGGTCACACACCGGATATGA | 3.94
37 | AGTCAAAGTTCATCTAGGTAACGGAAGATATGCT | 4.95
38 | GCTCGCAGGCCATTTGGGTCACTCAATGACGGGC | 0.783
39 | CCTACTGGGGCAGAAAGGTTACCATACCATCCGG | 0.923
40 | TCTCGTAGATCAAAGGTTAAGAAAGCCGAAGCCT | 1.24
